The results in this text go back to PubChem BioAssay (EPA / NIEHS).

Calls of active or inactive are those of the source. The calls were made as follows: active = hit-call score of the fitted dose curve at least 0.9, where 1 is the maximum; inactive = score below 0.9.

Common to all, as to conditions: mRNA level, 48 h; actives raise or lower the signal
Read-out in assay [1]: matrix metalloproteinase-10 (MMP10), MMP10 (gene 4319)
In words: LTEA_HepaRG_MMP10: Life Technologies and Expression Analysis (LTEA) Assay for matrix metalloproteinase-10 (MMP10) using HepaRG (AID 2283517). An outline of the steps: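 Transcript levels come from Fluidigm qRT-PCR normalized to three housekeeping genes, with curves fitted bidirectionally against 0.5% DMSO. Human HepaRG cells were dosed for 48 hours at concentrations up to 100 uM.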

Read-out in the next assay: MYC, MYC (gene 4609)
In words: LTEA_HepaRG_MYC: Life Technologies and Expression Analysis (LTEA) Assay for MYC using HepaRG (AID 2283518). A digest of the protocol:
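Differentiated HepaRG cells exposed 48 h in serum-free induction medium to 8 concentrations (top 100 uM, half-log steps; 0.5% DMSO), duplicate. MYC mRNA measured by Fluidigm qRT-PCR, normalized to ACTB, GAPDH, POLR2A; bidirectional fit versus DMSO.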

Read-out in assay [2]: matrix metalloproteinase-3 (MMP3), MMP3 (gene 4314)
In words: LTEA_HepaRG_MMP3: Life Technologies and Expression Analysis (LTEA) Assay for matrix metalloproteinase-3 (MMP3) using HepaRG (AID 2283519). An outline of the steps: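 qRT-PCR read-out of MMP3 mRNA (normalised to three housekeeping genes) in HepaRG liver cells after 48 h chemical exposure; 8-point half-log series, top 100 uM, 0.5% DMSO vehicle. Bidirectional curve fitting against DMSO baseline.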

Read-out in assay [3]: Nuclear factor NF-kappa-B p105 subunit (Homo sapiens) (UniProt P19838)
Description: LTEA_HepaRG_NFKB1: Life Technologies and Expression Analysis (LTEA) Assay for Nuclear Factor Kappa B Subunit 1 (NFKB1) using HepaRG (AID 2283521).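 As to outcome: TaqMan qRT-PCR transcript normalised to ACTB GAPDH and POLR2A housekeeping genes.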 An outline of the steps:
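Differentiated human HepaRG cells in serum-free induction medium with 0.5% DMSO were exposed for 48 h to eight half-log concentrations, top 100 uM, in duplicate. NFKB1 mRNA measured by Fluidigm TaqMan qRT-PCR, normalised to ACTB, GAPDH and POLR2A; bidirectional fit versus DMSO.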

Read-out in assay [4]: Protein phosphatase 2A (PPP2R4), PTPA (gene 5524)
In words: LTEA_HepaRG_PPP2R4: Life Technologies and Expression Analysis (LTEA) Assay for Protein phosphatase 2A (PPP2R4) using HepaRG (AID 2283522). An outline of the steps: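 Cells were plated, cultured 48 h, switched to serum-free induction medium, then dosed for 48 h (8 points, max 100 uM, 0.5% DMSO). RNA was isolated and PPP2R4 expression measured by TaqMan qRT-PCR.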

Read-out in assay [5]: Pyruvate Dehydrogenase Kinase 4 (PDK4), PDK4 (gene 5166)
Description: LTEA_HepaRG_PDK4: Life Technologies and Expression Analysis (LTEA) Assay for Pyruvate Dehydrogenase Kinase 4 (PDK4) using HepaRG (AID 2283525). An outline of the steps: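 HepaRG (human liver line), 48 h chemical exposure, 8-pt half-log CRC top 100 uM, 0.5% DMSO vehicle, duplicates. Readout: TaqMan qRT-PCR of PDK4 mRNA, housekeeping-normalized; gain/loss fit relative to DMSO baseline.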

Read-out in assay [6]: NAD(P)H dehydrogenase [quinone] 1 (NQO1), NQO1 (gene 1728)
Description: LTEA_HepaRG_NQO1: Life Technologies and Expression Analysis (LTEA) Assay for NAD(P)H dehydrogenase [quinone] 1 (NQO1) using HepaRG (AID 2283526). A digest of the protocol: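 Transcript induction or suppression is quantified by qRT-PCR in human HepaRG liver cells dosed for 48 hours. Eight half-log concentrations topping at 100 uM are used, with 0.5% DMSO as vehicle and baseline.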

Read-out in assay [7]: solute carrier (SLC22A1), SLC22A1 (gene 6580)
Description: LTEA_HepaRG_SLC22A1: Life Technologies and Expression Analysis (LTEA) Assay for solute carrier (SLC22A1) using HepaRG (AID 2283524).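 As to AC50: TaqMan qRT-PCR normalized to ACTB GAPDH and POLR2A housekeeping genes.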 A digest of the protocol: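 qRT-PCR readout (TaqMan, Fluidigm arrays) of SLC22A1 transcript, normalized to three housekeeping genes; bidirectional curve fit relative to 0.5% DMSO vehicle. Differentiated human HepaRG cells, 48 h chemical exposure, top concentration 100 uM, half-log steps, eight points.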

Read-out in assay [8]: Phosphatase and tensin (PTEN), PTEN (gene 5728)
In words: LTEA_HepaRG_PTEN: Life Technologies and Expression Analysis (LTEA) Assay for Phosphatase and tensin (PTEN) using HepaRG (AID 2283523). An outline of the steps:
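HepaRG, 48 h exposure, 8-pt half-log series from 100 uM top, 0.5% DMSO vehicle, duplicates. Readout: Fluidigm qRT-PCR of PTEN transcript; housekeeping normalization (ACTB, GAPDH, POLR2A). Gain or loss fitted relative to DMSO baseline.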

Read-out in assay [9]: Paternally Expressed 10 (PEG10), PEG10 (gene 23089)
Description: LTEA_HepaRG_PEG10: Life Technologies and Expression Analysis (LTEA) Assay for Paternally Expressed 10 (PEG10) using HepaRG (AID 2283520).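 As to AC50: PEG10 transcript by qRT-PCR normalised to ACTB GAPDH and POLR2A.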 An outline of the steps:
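Human HepaRG cultures are dosed for 48 h across an eight-point half-log series starting at 100 uM, with 0.5% DMSO as vehicle and baseline. Gain or loss of PEG10 transcript is measured by qRT-PCR and fitted in both directions.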

Chain of Nuclear factor NF-kappa-B p105 subunit (Homo sapiens) (P19838 whole entry, looked up): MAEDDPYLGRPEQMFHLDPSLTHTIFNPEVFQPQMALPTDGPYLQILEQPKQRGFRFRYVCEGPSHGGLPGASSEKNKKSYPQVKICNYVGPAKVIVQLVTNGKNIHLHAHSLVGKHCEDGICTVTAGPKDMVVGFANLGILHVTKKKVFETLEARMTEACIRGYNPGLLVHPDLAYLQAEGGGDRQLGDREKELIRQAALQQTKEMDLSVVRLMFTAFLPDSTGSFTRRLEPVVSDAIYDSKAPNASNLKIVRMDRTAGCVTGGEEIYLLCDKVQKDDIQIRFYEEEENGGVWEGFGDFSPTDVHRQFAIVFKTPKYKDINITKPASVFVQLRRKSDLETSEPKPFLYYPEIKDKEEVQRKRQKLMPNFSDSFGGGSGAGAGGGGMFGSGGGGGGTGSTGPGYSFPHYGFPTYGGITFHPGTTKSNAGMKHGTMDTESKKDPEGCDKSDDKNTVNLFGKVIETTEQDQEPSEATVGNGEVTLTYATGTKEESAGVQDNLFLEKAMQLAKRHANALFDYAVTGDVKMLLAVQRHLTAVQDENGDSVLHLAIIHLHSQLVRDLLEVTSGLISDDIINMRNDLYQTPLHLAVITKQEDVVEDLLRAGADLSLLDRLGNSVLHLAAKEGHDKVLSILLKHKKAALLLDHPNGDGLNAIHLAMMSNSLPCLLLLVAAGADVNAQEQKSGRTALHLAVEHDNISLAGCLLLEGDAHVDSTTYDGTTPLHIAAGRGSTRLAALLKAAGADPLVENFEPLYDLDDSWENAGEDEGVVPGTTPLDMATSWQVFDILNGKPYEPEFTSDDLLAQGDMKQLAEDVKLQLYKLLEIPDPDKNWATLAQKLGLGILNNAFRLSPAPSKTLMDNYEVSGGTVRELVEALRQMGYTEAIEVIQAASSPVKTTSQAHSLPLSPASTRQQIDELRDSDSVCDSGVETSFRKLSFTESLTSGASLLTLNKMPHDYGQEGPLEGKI

With `COC(=O)CCCC(=O)OC`, the outcome was “inactive” in assay [1]; “inactive” in the assay with MYC, MYC (gene 4609); “inactive” in assay [2]; “inactive” in [3]; “inactive” in [4]; “inactive” in assay [5]. Also, in [6], the result was inactive.
With `CC(=O)O[C@]1(C(C)=O)CC[C@H]2[C@@H]3C=C(Cl)C4=CC(=O)[C@@H]5C[C@@H]5[C@]4(C)[C@H]3CC[C@@]21C`, the compound was classed as inactive in assay [1], in assay [2], in assay [3], in [4], in assay [5] and in assay [6]. For the same compound, the AC50 with MYC, MYC (gene 4609) was 9.92 µM (active); in assay [7] it was 50 µM (active).
With `O=C(Oc1ccccc1)c1cccc(C(=O)Oc2ccccc2)c1`, the outcome is “inactive” in assay [1]; “inactive” with MYC, MYC (gene 4609); “inactive” in [2]; “inactive” in assay [4]; “inactive” in assay [8]; “inactive” in assay [7]. Further, the result in [5] and in assay [6] was inactive.
For the compound `O=C1O[C@H]([C@H](O)CO)C(O)=C1O`, the outcome was “inactive” in [1]; “inactive” in the assay with MYC, MYC (gene 4609); “inactive” in assay [2]; “inactive” in assay [4]; “inactive” in [7]; “inactive” in assay [6].
In the case of `CC(C)c1cccc(C(C)C)c1`, the outcome in the assay with MYC, MYC (gene 4609) was “inactive”; in assay [2], “inactive”; in assay [9] it was “inactive”; in assay [3], “inactive”; in assay [4], “inactive”; in [8], “inactive”. Also, the result in assay [7], in assay [5] and in assay [6] was inactive.
Consider `CCCCCCC(C=O)=Cc1ccccc1`, for which the outcome in assay [1] was “inactive”; with MYC, MYC (gene 4609), “inactive”; in assay [2] it was “inactive”; in assay [3] it was “inactive”; in [4], “inactive”; in assay [8], “inactive”. Moreover, the compound was called inactive in [7], in [5] and in assay [6].
`O=C1OC(c2ccc(O)cc2)(c2ccc(O)cc2)c2ccccc21`: the outcome in assay [1] is “inactive”; in the assay with MYC, MYC (gene 4609), “inactive”; in [2], “inactive”; in [3] it was “inactive”; in [4] it was “inactive”; in [6] it was “inactive”. The AC50 in [7] was 78 µM (active); in assay [5], 50 µM (active).
For `CCC(C)N(C)C(=O)c1cc2ccccc2c(-c2ccccc2Cl)n1` (stereo not drawn), the AC50 is 31.8 µM (active) with MYC, MYC (gene 4609); 13.1 µM (active) in assay [9]; 6.3 µM (active) in [7]; 40.9 µM (active) in [5]. Also, the outcome in assay [2], in assay [3], in [4] and in assay [6] was inactive.
On to `O=NO`, for which the outcome in [1] is “inactive”; with MYC, MYC (gene 4609), “inactive”; in assay [2], “inactive”; in assay [3], “inactive”; in [4], “inactive”; in assay [8], “inactive”. The compound was classed as inactive in [7], in [5] and in assay [6].
Regarding `CCCCOC(=O)CCCCC(=O)OCCCC`, the outcome with MYC, MYC (gene 4609) was “inactive”; in [2], “inactive”; in assay [9] it was “inactive”; in assay [3], “inactive”; in assay [4], “inactive”; in assay [8], “inactive”. Also, the compound was classed as inactive in assay [5] and in assay [6]. In addition, the AC50 in [7] is 0.243 µM (active).
For `O=C1CCCCC1`, the outcome in [1] is “inactive”; with MYC, MYC (gene 4609), “inactive”; in [2], “inactive”; in assay [3] it was “inactive”; in assay [4], “inactive”; in [7] it was “inactive”. Moreover, the outcome in assay [5] and in assay [6] was inactive.
On to `Cc1occc(=O)c1O`, for which the outcome was “inactive” with MYC, MYC (gene 4609); “inactive” in assay [2]; “inactive” in assay [9]; “inactive” in assay [3]; “inactive” in [4]; “inactive” in [8]. The result in assay [7], in [5] and in [6] was inactive.
On to `S=c1[nH]c2ccccc2s1`, for which the outcome in assay [1] was “inactive”; with MYC, MYC (gene 4609), “inactive”; in assay [2], “inactive”; in [4] it was “inactive”; in assay [8], “inactive”; in assay [7], “inactive”. Also, the result in assay [5] and in assay [6] was inactive.
In the case of `CCc1cc(C2=C(C(=O)O)N(c3ccccc3C(F)(F)F)S(=O)(=O)c3ccccc32)cc2c1OCO2`, the compound was classed as inactive in assay [1], in assay [4] and in assay [6]. The AC50 is 56.7 µM (active) in the assay with MYC, MYC (gene 4609); 50 µM (active) in assay [2]; 50 µM (active) in assay [5].
Take `N[C@@H](Cc1c[nH]c2ccccc12)C(=O)O`: the outcome in assay [1] was “inactive”; with MYC, MYC (gene 4609) it was “inactive”; in assay [2], “inactive”; in assay [3], “inactive”; in assay [4] it was “inactive”; in assay [7], “inactive”. In addition, the compound was classed as inactive in assay [5] and in assay [6].
On to `CCN(CC)CCOc1ccc(C(=C(Cl)c2ccccc2)c2ccccc2)cc1`, for which the half-maximal activity concentration (AC50) in assay [1] is 28.8 µM (active); with MYC, MYC (gene 4609), 56.1 µM (active); in assay [3] it was 77.1 µM (active); in assay [8], 78.5 µM (active); in assay [7], 17.1 µM (active); in assay [5], 42 µM (active). For the same compound, the compound was called inactive in assay [2], in assay [4] and in assay [6].
Take `OCC(CO)n1cnc(-c2ccc(F)cc2)c1-c1ccnc(Oc2ccccc2)n1`: the outcome in the assay with MYC, MYC (gene 4609) is “inactive”; in assay [9], “inactive”; in [3], “inactive”; in assay [4], “inactive”; in assay [8] it was “inactive”; in assay [7], “inactive”. For the same compound, the result in assay [5] and in [6] was inactive. In assay [2], the half-maximal activity concentration (AC50) was 13.5 µM (active).
On to `C/C=C/c1ccc(OC)cc1`, for which the outcome with MYC, MYC (gene 4609) is “inactive”; in [2], “inactive”; in assay [3], “inactive”; in [4], “inactive”; in [7], “inactive”; in assay [5] it was “inactive”. In addition, the result in assay [6] was inactive.
For the compound `CC(=O)[C@@]1(O)CC[C@H]2[C@@H]3CCC4=CC(=O)CC[C@]4(C)[C@H]3CC[C@@]21C`, the outcome in the assay with MYC, MYC (gene 4609) is “inactive”; in assay [2], “inactive”; in assay [3], “inactive”; in assay [4], “inactive”; in assay [7], “inactive”; in [5] it was “inactive”. Further, the call in assay [6] was inactive. Besides, the AC50 in [9] was 7.76 µM (active).
As to `CCCCC(CC)COP(=O)(OCC(CC)CCCC)OCC(CC)CCCC` (stereo not drawn), the outcome with MYC, MYC (gene 4609) is “inactive”; in assay [2] it was “inactive”; in [9], “inactive”; in [3] it was “inactive”; in [4] it was “inactive”; in assay [7], “inactive”. Further, the compound was classed as inactive in assay [5] and in [6].
As to `O=C(N[C@@H](c1ccccc1)[C@@H]1CCCCN1)c1cccc(C(F)(F)F)c1Cl`, the AC50 in the assay with MYC, MYC (gene 4609) is 50 µM (active); in assay [2], 87.1 µM (active); in [9] it was 50 µM (active); in assay [4], 89.5 µM (active); in assay [7], 40.5 µM (active); in assay [5] it was 50 µM (active). In addition, the compound was called inactive in assay [3] and in assay [6].
Take `CC(C)(C)c1ccccc1`: the outcome in the assay with MYC, MYC (gene 4609) was “inactive”; in assay [2] it was “inactive”; in assay [4] it was “inactive”; in [7] it was “inactive”; in assay [5] it was “inactive”; in [6] it was “inactive”.
In the case of `CCOCCOCCO`, the outcome with MYC, MYC (gene 4609) is “inactive”; in [2], “inactive”; in assay [3], “inactive”; in assay [4], “inactive”; in assay [8], “inactive”; in assay [7], “inactive”. For the same compound, the result in assay [5] and in [6] was inactive.

In general, AC50 refers to the concentration giving half of the maximal activity seen.
